Source: PubChem (Johns Hopkins Ion Channel Center)
KCNQ2 pot: enhances the rat KCNQ2 potassium channel; CHO-K1 KCNQ2, FluxOR thallium flux fluorescence; stronger effect = higher value; B-score at 10 µM; 310,000 compounds, 0.54% hits; AID 2239;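 active = fluorescence ratio B-score at least 3 SD of library B-scores, with initial fluorescence B-score within 3 of them, cut at about 5.3 in these data; same plate scores as AID 2156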;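 note: B-score of peak minus minimum over baseline fluorescence ratio after K+ and Tl+ stimulus; positive B-score means potentiation of KCNQ2 with more thallium influx and brighter signal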
KCNQ2 block: blocks the rat KCNQ2 potassium channel | O88943 | CHO-K1 KCNQ2, FluxOR thallium flux, 20 min; stronger effect = lower value | B-score at 10 µM | 310,000 compounds, 1.1% hits;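 active = fluorescence ratio B-score at most minus 3 library SDs, with starting brightness B-score within 2 library SDs, cut at about -5.5 in these data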
KCNQ2 block conf: rat KCNQ2 channel inhibition, confirmatory screen | shares compounds with KCNQ2 block | KCNQ2-expressing cells, thallium flux; stronger effect = lower value | activity change, negative = inhibition, % at 10 µM | 1,000 compounds, 57% hits | AID 493025;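 note: 0% = vehicle wells and values are ratio percent relative to vehicle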
KCNQ1 spec: human KCNQ1 activity in KCNQ2 inhibitor specificity screen; shares compounds with KCNQ2 block; KCNQ1-expressing cells, FluxOR thallium flux fluorescence; stronger effect = lower value; activity change, negative = inhibition, % at 10 µM; 1,000 compounds, 15% hits;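 active = activity change at least 3 SD of negative controls below their mean in both duplicate wells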;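 note: CHO cells stably transfected with KCNQ1 and depolarized by potassium stimulus; peak minus minimum fluorescence over baseline after thallium addition; 0% = vehicle negative control and -100% = blank without thallium stimulus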
Target sequence (P51787 whole entry, looked up): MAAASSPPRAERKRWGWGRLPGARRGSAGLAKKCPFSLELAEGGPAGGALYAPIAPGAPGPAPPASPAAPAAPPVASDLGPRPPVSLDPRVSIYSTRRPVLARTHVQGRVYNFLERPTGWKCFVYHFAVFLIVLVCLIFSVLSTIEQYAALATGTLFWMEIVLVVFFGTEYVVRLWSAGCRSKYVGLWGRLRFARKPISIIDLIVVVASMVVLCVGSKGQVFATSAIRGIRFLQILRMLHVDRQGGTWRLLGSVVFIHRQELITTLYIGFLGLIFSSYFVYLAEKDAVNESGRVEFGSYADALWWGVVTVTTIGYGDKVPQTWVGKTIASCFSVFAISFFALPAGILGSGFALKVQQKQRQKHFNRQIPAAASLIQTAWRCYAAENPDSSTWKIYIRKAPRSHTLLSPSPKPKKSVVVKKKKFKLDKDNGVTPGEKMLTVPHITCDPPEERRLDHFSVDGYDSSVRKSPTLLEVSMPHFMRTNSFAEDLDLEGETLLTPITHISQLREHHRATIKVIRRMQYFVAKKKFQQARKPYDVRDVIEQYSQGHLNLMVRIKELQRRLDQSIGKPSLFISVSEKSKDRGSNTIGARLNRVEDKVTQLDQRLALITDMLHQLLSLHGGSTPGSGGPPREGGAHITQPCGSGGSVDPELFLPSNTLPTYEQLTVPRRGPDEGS
CHO parental ctr: KCNQ2 inhibitor counter-screen hit in parental CHO cells | shares compounds with KCNQ2 block | thallium flux counter-screen; stronger effect = lower value | activity change, % at 10 µM | 1,000 compounds, 14% hits | AID 493029;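 note: 0% = vehicle negative controls with stimulus buffer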
KCNQ2 inh confirm: rat KCNQ2 inhibition confirmed by electrophysiology. shares compounds with KCNQ2 block. KCNQ2-expressing cells, automated patch clamp current. calls only at 10 µM. 550 compounds, 49% hits
An asterisk follows results filed as active; i = inactive; . = not tested or not shown; + = active, no number. Rows were chosen to be rich in hits. Some 1.6% of all compounds tested hit in one or more screens of this group. Unless noted, the rule behind the calls is not given here.

SMILES | KCNQ2 pot | KCNQ2 block | KCNQ2 block conf | KCNQ1 spec | CHO parental ctr | others
CSCCC(NC(N)=O)C(=O)Nc1cccc(C#N)c1 (centres undefined) | 0.35 | i | . | . | .
CN(C)CC1CCCCC1OC(=O)c1ccc(Cl)cc1 (centres undefined) | 0.35 | i | . | . | .
O=C(CN(Cc1ccc(Br)cc1)S(=O)(=O)c1ccccc1)NCC1CCCO1 (centres undefined) | 0.68 | i | . | . | .
Cn1c(=O)n(C)c2cc(NC(=O)CSc3ccccc3)ccc21 | 1.8 | i | . | . | .
CC(CCc1ccco1)N(C)S(=O)(=O)c1csc(C(N)=O)c1 (centres undefined) | 0.17 | i | . | . | .
COc1ccc(NC(=O)CN2C(=O)NC3(CC(C)CC(C)(C)C3)C2=O)cc1S(=O)(=O)N1CCCCC1 (centres undefined) | -8.9 | -8.9* | i | i | i
COc1cc(NC(=O)CN2CCN(CC(=O)Nc3ccccc3OC)CC2)cc(OC)c1 | . | i | . | . | .
C/C(=C/C=N/Nc1nc(N2CCCCC2)nc(N2CCCCC2)n1)c1ccccc1 | -7.2 | -7.2* | -29%* | i | i | KCNQ2 inh confirm=i
O=C(Cn1ncc2c(=O)oc3ccccc3c21)NCC1CCCO1 (centres undefined) | 1.5 | i | . | . | .
O=C(NCCc1ccc(Cl)cc1)c1cc(-c2ccncc2)nc2ccccc12 | . | i | . | . | .
Cc1ccc(-n2cccc2/C=C2/C(=N)N3C(=NC2=O)SN=C3S(C)(=O)=O)cc1 | . | i | . | . | .
Cc1ccccc1NS(=O)(=O)c1nnc(NC(=O)CC(C)C)s1 | 0.13 | i | . | . | .
O=C(N1CCN(c2ccccc2)CC1)C12CC3CC(CC(C3)C1)C2 | . | i | . | . | .
Cc1cc(C)c2nc(N(CCCN(C)C)C(=O)C3=COCCO3)sc2c1 | . | i | . | . | .
O=C(O)CC1SC(=O)N(CC(=O)c2ccccc2)C1=O (centres undefined) | 1.4 | i | . | . | .
CC(Sc1nnc(-c2ccc(Cl)cc2Cl)n1Cc1ccccc1)C(=O)Nc1nccs1 (centres undefined) | . | i | . | . | .
CCOc1ccc(Nc2nc(N)nc(CCl)n2)cc1 | 0.03 | i | . | . | .
CCC(C(=O)Nc1ccccc1N1CCCC1)c1ccccc1 (centres undefined) | -7.2 | -7.2* | -36%* | i | i | KCNQ2 inh confirm=+
COc1cccc(/C=C(/C(=O)OCC(=O)NCC2CCCO2)c2ccccc2)c1 (centres undefined) | . | i | . | . | .
CCOc1ccc(CCNC(=O)CCc2nnc3ccc(N4CCCCC4)nn23)cc1OCC | . | i | . | . | .
COc1ccc(S(=O)(=O)N2CCCC2)cc1OC | 0.02 | i | . | . | .
CCn1c2ccccc2c2cc(NC(=O)CN3CCCC3)ccc21 | 3.4 | i | . | . | .
OCC1(CCc2ccccc2)CCCN(CCCc2ccccc2)C1 (centres undefined) | -6.6 | -6.6* | -36%* | -34%* | -26%* | KCNQ2 inh confirm=i
O=S(=O)(/N=C(\Sc1ccccc1)c1ccccc1)c1ccc(Cl)cc1 | -6.9 | -6.9* | i | i | i
CCN(CC(=O)NCc1ccc(F)cc1)C(=O)CN1CCN(c2cc(Cl)ccc2C)CC1 | -9.5 | -9.5* | -26%* | i | i | KCNQ2 inh confirm=+
SMILES | KCNQ2 pot | KCNQ2 block | KCNQ2 block conf | KCNQ1 spec | CHO parental ctr | others
COc1ccc(OCc2cc(C(=O)O)c(C)o2)cc1 | 0.62 | i | . | . | .
CCCCOC(=O)c1ccc(NC(=S)NC(=O)c2c(Cl)cnn2CC)cc1 | 5.2 | i | . | . | .
O=C(Cn1ccc(C(F)(F)F)n1)N=Nc1c(O)[nH]c2ccc(Br)cc12 | -9.3 | -9.3* | -27%* | i | i | KCNQ2 inh confirm=+
CC(NC(=O)c1c(O)c2ccccc2[nH]c1=O)c1ccccc1 (centres undefined) | . | i | . | . | .
N#Cc1c(Cl)nsc1NC(=O)c1ccccc1 | 1.1 | i | . | . | .
Cc1ccccc1-c1nc(CN2CCCC(C(=O)NCCCN3CCOCC3)C2)c(C)o1 (centres undefined) | 0.91 | i | . | . | .
Cc1cccc(-c2noc(CN(C(=O)CCc3ccccc3)C(C)C)n2)c1 | -8 | -8* | -36%* | -36%* | -28%* | KCNQ2 inh confirm=i
Cc1cc(C)c(S(=O)(=O)N2CCC(C(=O)NCc3ccncc3)CC2)c(C)c1 | 0.36 | i | . | . | .
CCCCc1nnc(SCC(=O)NC2CCCCC2)n1C | 1.1 | i | . | . | .
COc1ccc(C(=O)c2no[n+]([O-])c2C(=O)c2ccc(OC)cc2)cc1 | . | i | . | . | .
CC(C)N(C(=O)CSc1nc2ccccc2n1Cc1ccccc1)C(C)C | . | i | . | . | .
Cn1c(-c2ccccc2)cnc1NCc1ccccc1 | . | i | . | . | .
COc1ccc(-c2nc(CSCC(=O)NC3CCCc4ccccc43)c(C)o2)cc1 (centres undefined) | -7.3 | -7.3* | -29%* | i | i | KCNQ2 inh confirm=+
Cc1ccc2cc(/C=N/NC(=O)CN3CCCCC3)c(Cl)nc2c1 | 3.4 | i | . | . | .
C=CCOc1ccc(CNc2ccc(NC(=O)CCC)cc2)cc1OCC | 1.7 | i | . | . | .
COc1ccccc1NC(=O)C(=O)NCC(c1ccco1)N1CCc2ccccc21 (centres undefined) | -7.2 | -7.2* | i | i | i
Cc1ccccc1CN(C)CC(=O)Nc1ccccc1Oc1ccccc1 | -7.5 | -7.5* | -32%* | -32%* | -26%* | KCNQ2 inh confirm=i
Cc1cccc(C)c1OCCNC(=O)OCc1ccccc1 | -6.9 | -6.9* | i | i | i
COc1ccccc1C(=O)NCC(c1cccs1)N1CCc2ccccc21 (centres undefined) | -7.2 | -7.2* | i | i | i
COc1ccccc1C(c1nnnn1Cc1ccccc1)N1CCN(c2nc3ccccc3s2)CC1 (centres undefined) | -8.8 | -8.8* | -31%* | i | i | KCNQ2 inh confirm=+
O=C(CN1CCCC(O)C1)N1c2ccccc2Sc2ccc(C(F)(F)F)cc21 (centres undefined) | . | i | . | . | .
CCCN(CCC)CCNC(=O)c1cc2c(-c3ccc(Cl)cc3)nn(C)c2s1 | -7.3 | -7.3* | -34%* | i | i | KCNQ2 inh confirm=i
CCOC(=O)C(C)Sc1nc(C2CC2)cc(C(F)(F)F)c1C#N (centres undefined) | -6.9 | -6.9* | i | i | i
CC(NC(=O)COc1ccccc1-c1ccccc1)c1ccccc1 (centres undefined) | -6.9 | -6.9* | -34%* | -30%* | -24%* | KCNQ2 inh confirm=+
CCOC(=O)CNC(=O)COc1coc(CN2CCN(c3ccc(F)cc3)CC2)cc1=O | . | i | . | . | .
SMILES | KCNQ2 pot | KCNQ2 block | KCNQ2 block conf | KCNQ1 spec | CHO parental ctr | others
CCCNC(=O)C1(S(=O)(=O)c2ccccc2)CC=CC1 | 1.8 | i | . | . | .
C/C(=N\OCC(=O)NC12CC3CC(CC(C3)C1)C2)c1cc2ccccc2o1 | -6.8 | -6.8* | -38%* | -37%* | -27%* | KCNQ2 inh confirm=i
Cc1ccc(Nc2nc(N/N=C\c3ccc4c(c3)OCO4)nc(N3CCOCC3)n2)cc1 | 0.63 | i | . | . | .
C[n+]1cccc(O)c1SCc1ccccc1 | 0.79 | i | . | . | .
COc1cccc(C(c2c(N)[nH]c(=S)[nH]c2=O)c2c(N)[nH]c(=S)[nH]c2=O)c1 | 0.67 | i | . | . | .
Cc1ccccc1CC1(CO)CCCN(C(=O)CCC(=O)c2ccccc2)C1 (centres undefined) | -8.6 | -8.6* | -30%* | i | i | KCNQ2 inh confirm=+
